Test in all cases: DAPPL (digital affinity profiling via proximity ligation, sequencing); 10 mM Tris-HCl pH 7.5, 50 mM NaCl, 1 mM DTT, 4% glycerol, room temperature, 30 min; GST-TFs on glutathione beads, 16-mer random dsDNA library, 0.1% formaldehyde crosslink after washing; high values mean tight binding
Assay [1] has as its target T1, FLI1 (Homo sapiens, UniProt Q01543 1-452).
T1 sequence: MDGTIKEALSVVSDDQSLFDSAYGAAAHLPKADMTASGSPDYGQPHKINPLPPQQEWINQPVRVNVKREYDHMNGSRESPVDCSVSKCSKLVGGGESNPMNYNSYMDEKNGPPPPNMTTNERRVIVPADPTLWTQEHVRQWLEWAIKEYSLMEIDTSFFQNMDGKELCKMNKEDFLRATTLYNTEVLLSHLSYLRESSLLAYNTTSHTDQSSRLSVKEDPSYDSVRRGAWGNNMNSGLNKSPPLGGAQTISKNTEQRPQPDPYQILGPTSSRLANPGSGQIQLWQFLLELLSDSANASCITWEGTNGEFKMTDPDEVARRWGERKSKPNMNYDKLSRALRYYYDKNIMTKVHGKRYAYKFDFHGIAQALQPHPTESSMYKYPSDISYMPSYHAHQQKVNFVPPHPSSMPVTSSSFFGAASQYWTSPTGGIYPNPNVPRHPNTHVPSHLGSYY
Particulars: protein: recombinant; tags: N-terminal GST; dsDNA, one strand shown. Put shortly: (§1)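 Human transcription factors were made in yeast as GST fusions, captured on glutathione beads and barcoded with DNA. With a tag-only sample included, the pool was incubated with 200 nmole of a random double-stranded 16-mer DNA library in Tris/NaCl/DTT/glycerol buffer at room temperature for 30 min, then crosslinked with 0.1% formaldehyde after washing, ligated by proximity, amplified and sequenced. For binding signal, each hexamer's read frequency for a factor is divided by its frequency for the tag-only sample.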

Assay [2] deals with T2, ELK1 (Homo sapiens, UniProt P19419 1-428).
T2 sequence: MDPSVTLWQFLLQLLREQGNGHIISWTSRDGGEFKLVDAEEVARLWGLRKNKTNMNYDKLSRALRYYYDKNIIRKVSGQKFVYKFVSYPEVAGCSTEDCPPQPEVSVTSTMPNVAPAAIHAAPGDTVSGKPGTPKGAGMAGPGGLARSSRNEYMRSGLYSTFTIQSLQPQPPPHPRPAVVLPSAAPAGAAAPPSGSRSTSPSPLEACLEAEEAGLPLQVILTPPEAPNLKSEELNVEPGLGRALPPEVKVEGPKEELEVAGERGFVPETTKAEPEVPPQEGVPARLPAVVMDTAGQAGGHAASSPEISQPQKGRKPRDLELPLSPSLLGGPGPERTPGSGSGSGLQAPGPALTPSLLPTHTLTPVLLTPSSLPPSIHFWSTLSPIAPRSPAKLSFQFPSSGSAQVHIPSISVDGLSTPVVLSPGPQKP
Particulars: protein: recombinant; tags: N-terminal GST; dsDNA, one strand shown. The method, boiled down:
as §1

The target in assay [3] is T3, GABPA (Homo sapiens, UniProt Q06546 1-454).
T3 sequence: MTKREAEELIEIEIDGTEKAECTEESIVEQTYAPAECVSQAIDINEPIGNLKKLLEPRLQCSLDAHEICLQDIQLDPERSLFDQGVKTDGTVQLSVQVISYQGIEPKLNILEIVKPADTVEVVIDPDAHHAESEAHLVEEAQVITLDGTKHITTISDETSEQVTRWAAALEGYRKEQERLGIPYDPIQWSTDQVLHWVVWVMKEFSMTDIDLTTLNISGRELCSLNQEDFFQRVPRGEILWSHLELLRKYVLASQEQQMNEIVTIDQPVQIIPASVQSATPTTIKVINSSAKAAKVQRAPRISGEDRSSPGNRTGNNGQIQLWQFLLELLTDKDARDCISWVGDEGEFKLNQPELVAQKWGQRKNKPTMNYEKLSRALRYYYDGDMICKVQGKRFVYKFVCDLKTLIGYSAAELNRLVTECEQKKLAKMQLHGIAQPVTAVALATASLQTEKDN
The settings on record: protein: recombinant; tags: N-terminal GST; dsDNA, one strand shown. Put shortly:
as §1

For assay [4], the target named is T4, ERG (Homo sapiens, UniProt P11308 1-479).
T4 sequence: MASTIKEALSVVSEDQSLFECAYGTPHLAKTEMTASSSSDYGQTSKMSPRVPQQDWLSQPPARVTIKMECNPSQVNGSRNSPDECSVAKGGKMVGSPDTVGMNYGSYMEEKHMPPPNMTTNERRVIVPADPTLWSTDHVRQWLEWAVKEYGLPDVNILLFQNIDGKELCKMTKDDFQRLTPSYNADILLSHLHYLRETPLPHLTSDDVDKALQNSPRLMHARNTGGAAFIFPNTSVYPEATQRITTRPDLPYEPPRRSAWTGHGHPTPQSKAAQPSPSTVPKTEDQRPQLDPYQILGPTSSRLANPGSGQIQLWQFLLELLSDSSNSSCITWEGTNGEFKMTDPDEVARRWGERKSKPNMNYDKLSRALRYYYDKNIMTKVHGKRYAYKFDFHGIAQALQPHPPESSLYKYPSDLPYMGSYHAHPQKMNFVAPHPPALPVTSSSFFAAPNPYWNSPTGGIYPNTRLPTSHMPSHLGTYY
Particulars: protein: recombinant; tags: N-terminal GST; dsDNA, one strand shown. Put shortly: as §1

Assay [5] concerns the target ELF1 (Homo sapiens, UniProt P32519 1-619). The settings on record: protein: recombinant; tags: N-terminal GST; dsDNA, one strand shown. Put shortly:
as §1

The target in assay [6] is T5, EHF (Homo sapiens, UniProt Q9NZC4 1-300).
T5 sequence: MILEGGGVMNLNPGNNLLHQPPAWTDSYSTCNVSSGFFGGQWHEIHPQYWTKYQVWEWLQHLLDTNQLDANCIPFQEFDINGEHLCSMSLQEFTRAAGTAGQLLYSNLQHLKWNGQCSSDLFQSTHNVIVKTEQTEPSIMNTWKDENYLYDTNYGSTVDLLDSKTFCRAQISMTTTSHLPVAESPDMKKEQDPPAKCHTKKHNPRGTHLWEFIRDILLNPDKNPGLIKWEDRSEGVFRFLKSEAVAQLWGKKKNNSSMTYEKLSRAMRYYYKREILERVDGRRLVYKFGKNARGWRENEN
The settings on record: protein: recombinant; tags: N-terminal GST; dsDNA, one strand shown. The method, boiled down:
as §1

Assay [7] concerns the target SPI1 (Homo sapiens, UniProt P17947 1-270). Particulars: protein: recombinant; tags: N-terminal GST; dsDNA, one strand shown. The method, boiled down:
as §1

The target of assay [8] is SPIB (Homo sapiens, UniProt Q01892 1-262). The settings on record: protein: recombinant; tags: N-terminal GST; dsDNA, one strand shown. The method, boiled down: as §1
Assay [9] has as its target T6, ELK3 (Homo sapiens, UniProt P41970 1-407).
T6 sequence: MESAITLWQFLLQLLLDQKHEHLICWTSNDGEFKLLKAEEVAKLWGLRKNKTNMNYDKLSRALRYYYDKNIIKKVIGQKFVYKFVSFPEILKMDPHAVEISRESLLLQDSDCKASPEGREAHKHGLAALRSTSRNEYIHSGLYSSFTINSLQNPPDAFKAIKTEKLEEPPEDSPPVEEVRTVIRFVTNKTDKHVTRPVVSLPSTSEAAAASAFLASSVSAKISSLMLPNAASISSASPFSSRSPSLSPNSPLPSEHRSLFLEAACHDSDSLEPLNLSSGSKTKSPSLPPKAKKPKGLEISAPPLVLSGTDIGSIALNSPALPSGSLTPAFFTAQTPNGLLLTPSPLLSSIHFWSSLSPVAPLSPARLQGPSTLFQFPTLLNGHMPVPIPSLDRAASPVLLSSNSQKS
The settings on record: protein: recombinant; tags: N-terminal GST; dsDNA, one strand shown. The method, boiled down: as §1

Assay [10] addresses T7, FEV (Homo sapiens, UniProt Q99581 1-238).
T7 sequence: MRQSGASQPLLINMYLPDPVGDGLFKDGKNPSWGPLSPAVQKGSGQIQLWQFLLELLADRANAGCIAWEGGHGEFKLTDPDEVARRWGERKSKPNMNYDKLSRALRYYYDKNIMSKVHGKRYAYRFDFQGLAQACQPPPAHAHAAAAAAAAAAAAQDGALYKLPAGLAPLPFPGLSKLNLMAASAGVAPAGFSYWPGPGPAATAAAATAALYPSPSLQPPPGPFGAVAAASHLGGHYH
Particulars: protein: recombinant; tags: N-terminal GST; dsDNA, one strand shown. The method, boiled down:
as §1

Assay [11] deals with ETV5 (Homo sapiens, UniProt P41161 1-510). Particulars: protein: recombinant; tags: N-terminal GST; dsDNA, one strand shown. The method, boiled down:
as §1

In assay [12] the target is HSF1 (Homo sapiens, UniProt Q00613 1-529). The settings on record: protein: recombinant; tags: N-terminal GST; chain copies: 3; dsDNA, one strand shown. The method, boiled down:
as §1

The target of assay [13] is T8, SPIC (Homo sapiens, UniProt Q8N5J4 1-248).
T8 sequence: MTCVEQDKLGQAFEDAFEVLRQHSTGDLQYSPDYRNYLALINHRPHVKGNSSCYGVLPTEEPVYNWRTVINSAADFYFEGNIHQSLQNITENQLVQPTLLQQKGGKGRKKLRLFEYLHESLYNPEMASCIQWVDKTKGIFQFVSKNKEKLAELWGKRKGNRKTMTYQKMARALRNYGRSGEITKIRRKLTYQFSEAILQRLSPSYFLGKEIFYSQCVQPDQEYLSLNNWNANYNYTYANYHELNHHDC
Particulars: protein: recombinant; tags: N-terminal GST; dsDNA, one strand shown. The method, boiled down: as §1

In assay [14] the target is ELF4 (Homo sapiens, UniProt Q99607 1-663). The settings on record: protein: recombinant; tags: N-terminal GST; dsDNA, one strand shown. Put shortly:
as §1

Assay [15] concerns the target T9, ELK4 (Homo sapiens, UniProt P28324-2 1-405).
T9 sequence: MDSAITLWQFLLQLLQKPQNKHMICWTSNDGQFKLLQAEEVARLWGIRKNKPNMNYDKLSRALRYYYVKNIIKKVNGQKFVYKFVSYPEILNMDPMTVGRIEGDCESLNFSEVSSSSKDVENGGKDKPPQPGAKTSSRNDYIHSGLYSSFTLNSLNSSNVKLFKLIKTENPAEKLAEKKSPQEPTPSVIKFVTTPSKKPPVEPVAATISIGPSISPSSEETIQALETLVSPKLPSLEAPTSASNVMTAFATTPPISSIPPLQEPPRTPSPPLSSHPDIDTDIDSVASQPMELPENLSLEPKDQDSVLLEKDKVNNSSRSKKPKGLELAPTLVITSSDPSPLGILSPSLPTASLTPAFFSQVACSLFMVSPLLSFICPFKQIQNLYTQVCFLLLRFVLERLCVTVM
Particulars: protein: recombinant; tags: N-terminal GST; dsDNA, one strand shown. Put shortly:
as §1

Assay [16] concerns the target T10, ETV2 (Homo sapiens, UniProt O00321 1-342).
T10 sequence: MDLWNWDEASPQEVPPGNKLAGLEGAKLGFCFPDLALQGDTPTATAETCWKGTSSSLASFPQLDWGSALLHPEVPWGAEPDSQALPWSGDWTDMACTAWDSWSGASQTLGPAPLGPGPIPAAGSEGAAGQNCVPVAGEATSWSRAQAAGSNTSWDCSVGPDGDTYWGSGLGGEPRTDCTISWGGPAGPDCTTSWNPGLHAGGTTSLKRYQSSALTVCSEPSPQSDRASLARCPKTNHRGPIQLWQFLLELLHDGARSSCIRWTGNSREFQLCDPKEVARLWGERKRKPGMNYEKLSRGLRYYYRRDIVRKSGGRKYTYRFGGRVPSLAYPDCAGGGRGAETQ
The settings on record: protein: recombinant; tags: N-terminal GST; dsDNA, one strand shown. The method, boiled down: as §1

In assay [17] the target is T11, ELF3 (Homo sapiens, UniProt P78545 1-371).
T11 sequence: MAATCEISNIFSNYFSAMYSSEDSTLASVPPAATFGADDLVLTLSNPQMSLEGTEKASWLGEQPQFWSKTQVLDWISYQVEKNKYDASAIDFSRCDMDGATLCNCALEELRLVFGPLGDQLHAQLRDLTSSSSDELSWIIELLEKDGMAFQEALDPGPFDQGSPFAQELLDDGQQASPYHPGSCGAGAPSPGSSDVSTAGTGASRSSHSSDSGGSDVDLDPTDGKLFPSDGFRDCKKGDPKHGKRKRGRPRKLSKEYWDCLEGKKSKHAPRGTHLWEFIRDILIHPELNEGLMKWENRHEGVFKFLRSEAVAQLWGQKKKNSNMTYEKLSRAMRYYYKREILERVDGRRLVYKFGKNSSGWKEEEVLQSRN
Particulars: protein: recombinant; tags: N-terminal GST; dsDNA, one strand shown. The method, boiled down: as §1

In assay [18] the target is ETV1 (Homo sapiens, UniProt P50549 1-477). Particulars: protein: recombinant; tags: N-terminal GST; dsDNA, one strand shown. The method, boiled down:
as §1

The values that follow come from PMC7862700, “An all-to-all approach to the identification of sequence-specific readers for epigenetic DNA modifications on cytosine”.

Sequence of ETV1 (P50549 whole entry): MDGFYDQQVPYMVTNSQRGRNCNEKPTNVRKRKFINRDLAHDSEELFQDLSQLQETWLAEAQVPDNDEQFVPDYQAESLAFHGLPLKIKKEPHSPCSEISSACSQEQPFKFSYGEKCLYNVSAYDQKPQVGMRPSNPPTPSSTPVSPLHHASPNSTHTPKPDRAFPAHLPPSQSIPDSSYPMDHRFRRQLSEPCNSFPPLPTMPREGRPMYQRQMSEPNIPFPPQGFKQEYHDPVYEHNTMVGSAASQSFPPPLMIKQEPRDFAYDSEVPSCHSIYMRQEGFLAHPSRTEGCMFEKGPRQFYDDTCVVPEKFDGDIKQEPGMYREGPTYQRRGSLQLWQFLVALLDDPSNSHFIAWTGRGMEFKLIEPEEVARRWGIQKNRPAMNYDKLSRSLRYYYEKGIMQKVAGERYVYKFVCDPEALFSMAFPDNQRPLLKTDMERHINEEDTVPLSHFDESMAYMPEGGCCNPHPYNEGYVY
Sequence of ETV5 (P41161 whole entry): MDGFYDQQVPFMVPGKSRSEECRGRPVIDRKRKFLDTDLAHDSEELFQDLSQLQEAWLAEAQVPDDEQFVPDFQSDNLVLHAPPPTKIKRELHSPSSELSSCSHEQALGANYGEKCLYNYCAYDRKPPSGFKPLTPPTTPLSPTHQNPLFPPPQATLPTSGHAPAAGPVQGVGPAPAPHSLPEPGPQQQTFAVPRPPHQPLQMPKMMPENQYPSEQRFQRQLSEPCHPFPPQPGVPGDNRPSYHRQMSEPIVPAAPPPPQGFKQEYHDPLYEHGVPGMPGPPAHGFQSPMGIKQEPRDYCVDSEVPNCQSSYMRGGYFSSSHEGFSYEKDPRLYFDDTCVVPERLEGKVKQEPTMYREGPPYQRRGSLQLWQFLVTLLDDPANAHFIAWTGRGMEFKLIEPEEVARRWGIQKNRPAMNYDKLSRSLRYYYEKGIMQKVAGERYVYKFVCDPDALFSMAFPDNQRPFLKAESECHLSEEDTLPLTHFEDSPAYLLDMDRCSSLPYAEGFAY
Sequence of HSF1 (Q00613 whole entry): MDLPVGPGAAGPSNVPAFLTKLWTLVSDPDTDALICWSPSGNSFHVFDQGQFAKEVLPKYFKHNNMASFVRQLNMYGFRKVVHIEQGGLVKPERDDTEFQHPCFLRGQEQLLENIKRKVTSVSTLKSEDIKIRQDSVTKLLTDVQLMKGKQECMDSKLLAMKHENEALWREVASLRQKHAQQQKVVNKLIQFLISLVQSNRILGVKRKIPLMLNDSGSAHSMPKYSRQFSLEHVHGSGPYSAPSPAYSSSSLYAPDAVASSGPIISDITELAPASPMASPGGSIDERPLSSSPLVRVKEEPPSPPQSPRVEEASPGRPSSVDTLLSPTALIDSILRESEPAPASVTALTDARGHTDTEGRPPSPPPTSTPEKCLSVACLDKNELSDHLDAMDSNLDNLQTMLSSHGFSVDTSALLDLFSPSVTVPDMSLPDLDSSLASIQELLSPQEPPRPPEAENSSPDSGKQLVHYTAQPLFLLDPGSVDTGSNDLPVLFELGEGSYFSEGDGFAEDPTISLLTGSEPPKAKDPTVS
Sequence of SPIB (Q01892 whole entry): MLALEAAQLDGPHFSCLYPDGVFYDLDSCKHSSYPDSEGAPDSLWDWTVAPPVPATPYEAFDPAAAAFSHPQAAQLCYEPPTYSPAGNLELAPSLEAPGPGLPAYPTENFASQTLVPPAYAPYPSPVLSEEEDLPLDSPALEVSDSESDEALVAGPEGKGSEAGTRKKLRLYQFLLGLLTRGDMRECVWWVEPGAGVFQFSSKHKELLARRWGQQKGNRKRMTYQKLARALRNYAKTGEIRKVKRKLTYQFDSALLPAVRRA
Sequence of ELF1 (P32519 whole entry): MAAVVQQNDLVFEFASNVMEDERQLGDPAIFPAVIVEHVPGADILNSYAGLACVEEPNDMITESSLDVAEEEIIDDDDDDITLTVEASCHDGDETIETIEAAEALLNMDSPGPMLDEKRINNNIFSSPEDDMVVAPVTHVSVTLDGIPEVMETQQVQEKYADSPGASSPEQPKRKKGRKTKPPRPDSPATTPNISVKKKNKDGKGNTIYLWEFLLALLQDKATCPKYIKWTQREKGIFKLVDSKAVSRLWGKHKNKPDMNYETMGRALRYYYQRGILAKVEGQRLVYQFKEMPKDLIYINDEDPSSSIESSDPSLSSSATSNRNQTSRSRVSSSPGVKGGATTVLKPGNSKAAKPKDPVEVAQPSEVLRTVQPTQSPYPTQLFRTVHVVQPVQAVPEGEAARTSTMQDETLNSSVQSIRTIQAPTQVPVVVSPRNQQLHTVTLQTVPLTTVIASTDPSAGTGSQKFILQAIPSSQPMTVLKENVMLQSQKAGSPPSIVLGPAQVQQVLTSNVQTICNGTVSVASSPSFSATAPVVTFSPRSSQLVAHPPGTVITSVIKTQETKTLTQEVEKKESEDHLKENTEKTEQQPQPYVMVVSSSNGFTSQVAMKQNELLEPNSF
Sequence of ELF4 (Q99607 whole entry): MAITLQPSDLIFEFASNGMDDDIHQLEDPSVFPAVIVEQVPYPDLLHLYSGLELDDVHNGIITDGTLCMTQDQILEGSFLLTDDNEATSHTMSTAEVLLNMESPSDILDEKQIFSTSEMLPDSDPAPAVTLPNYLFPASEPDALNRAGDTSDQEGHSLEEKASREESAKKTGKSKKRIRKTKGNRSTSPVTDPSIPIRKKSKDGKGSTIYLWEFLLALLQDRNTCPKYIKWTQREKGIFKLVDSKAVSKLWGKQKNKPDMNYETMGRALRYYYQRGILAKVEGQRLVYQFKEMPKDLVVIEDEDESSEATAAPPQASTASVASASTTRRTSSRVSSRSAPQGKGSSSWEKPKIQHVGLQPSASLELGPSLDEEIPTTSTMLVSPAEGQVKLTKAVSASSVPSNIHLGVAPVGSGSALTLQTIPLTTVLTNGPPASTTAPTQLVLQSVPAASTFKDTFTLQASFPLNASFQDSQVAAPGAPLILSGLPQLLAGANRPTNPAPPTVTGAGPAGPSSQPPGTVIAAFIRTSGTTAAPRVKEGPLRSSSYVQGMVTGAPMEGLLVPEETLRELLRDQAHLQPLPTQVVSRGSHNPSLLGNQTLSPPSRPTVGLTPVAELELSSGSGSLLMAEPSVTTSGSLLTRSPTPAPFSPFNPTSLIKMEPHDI

As to CTGCCG, the binding signal in [1] was 1.28 fold enrichment (6-mer frequency, TF over GST control); in [2], 1.45 fold enrichment (6-mer frequency, TF over GST control); in [3] it was 1.36 fold enrichment (6-mer frequency, TF over GST control); in assay [4], 1.26 fold enrichment (6-mer frequency, TF over GST control); in assay [5] it was 1.34 fold enrichment (6-mer frequency, TF over GST control); in assay [6] it was 1.39 fold enrichment (6-mer frequency, TF over GST control). Also, the binding signal in [7] is 1.22 fold enrichment (6-mer frequency, TF over GST control); in assay [8], 1.41 fold enrichment (6-mer frequency, TF over GST control); in [9] it was 1.27 fold enrichment (6-mer frequency, TF over GST control); in assay [10] it was 1.35 fold enrichment (6-mer frequency, TF over GST control); in assay [11], 1.36 fold enrichment (6-mer frequency, TF over GST control); in assay [12] it was 1.04 fold enrichment (6-mer frequency, TF over GST control). The binding signal in assay [13] is 1.31 fold enrichment (6-mer frequency, TF over GST control); in assay [14], 1.28 fold enrichment (6-mer frequency, TF over GST control); in assay [15], 1.24 fold enrichment (6-mer frequency, TF over GST control); in [16], 1.07 fold enrichment (6-mer frequency, TF over GST control); in assay [17], 1.09 fold enrichment (6-mer frequency, TF over GST control); in [18] it was 1.34 fold enrichment (6-mer frequency, TF over GST control).
